# Results as given in the supplement of paper PMC11417369.
# ± gives the standard deviation of the averaged measurements. The full ranking holds about 25,000 sequences; the median of “ln(normalized median fluorescence intensity)” is about 8.9, and the highest 2% start at about 10. What follows is part of a selection rich in the highest values, with near analogues and random picks from the rest.
# Tested on: PfAP2-LT AP2 domain (GST-tagged)
# Test: gcPBM binding intensity (ln(normalized median fluorescence intensity)); higher = stronger DNA binding
# How it was run: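 An Agilent 4 × 180k array carrying primer-extended double-stranded 36-bp intergenic genomic probes and negative controls received GST-tagged P. falciparum DNA-binding domains expressed in E. coli, about 25 μg on average, for 1 h. The binding buffer contained 1× PBS, 1% milk, 0.2 mg/ml BSA, 0.5% salmon testes DNA and 0.03% Triton X-100. Binding intensity is the top Masliner-normalised natural-log median intensity across replicate spots of either probe orientation, read after Alexa488 anti-GST antibody staining and a 488 nm scan.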
row,Sequence,gcPBM binding intensity (ln)
1,AAAAGTTATAGACACACACACATATAAATATAGATT [CACACA_site6617],9.57 ± 0.3
2,CATACCTATAGACACACACACACACGCACGCACAAA [CACACA_site6374],10 ± 0.18
3,TCTTTATTATTCGCCACACACATATAAATATAAATA [CACACA_site7441],8.93 ± 0.4
4,AGGGAATAATATTAATGTACATATATGAACTTGTTT [XGTACX_site6089],8.93 ± 0.43
5,AACATATACACGAACACACACACATATAAATAAATA [CACACA_site6380],9.87 ± 0.23
6,AGCACAGACGGACACACACACATATATATATATATA [CACACA_site4341],10.37 ± 0.085
7,ATTATGCACAGACACACACACACACTACTAAAAAAT [CACACA_site7252],10.2 ± 0.28
8,TTAATACCCGGACACACACACACAAAATAAAATACA [CACACA_site4296],9.85 ± 0.27
9,TAACTTTGAAAAGATGGTACACAATAATATATATAT [XGTACX_site8667],8.83 ± 0.35
10,ACCATACATACATACACACACACACGCATATTTATA [CACACA_site7386],10.1 ± 0.29
11,GCTTATTAATATCATACACACATAGATATATTTATA [CACACA_site3104],8.91 ± 0.39
12,AATGTGCAAACAAACTGTACTTTTTTTTTTTTTTTT [XGTACX_site928],8.86 ± 0.26
13,TATATTTGGAAAACATGTACATATAACAATATGTAA [XGTACX_site324],8.71 ± 0.34
14,ATTAAAAAAATTAAAAGTACACATATTTCAATGATA [XGTACX_site5606],8.43 ± 0.41
15,AGTATATATACACAAGGGGAATACATATACAAAATT [TGCATGCA_negctrl_site244],9.04 ± 0.46
16,CATATACATATATGTAGTACGTGTTCTTCTATATGA [XGTACX_site8344],8.84 ± 0.44
17,GATATGATTAACTTATGTTATTCTTGATGATTACGT [CACACA_negctrl_site354],8.86 ± 0.38
18,AAAAAAAAAAAAAAAAAAAAAAAAACAATGAATTTA [GTGCAC_negctrl_site698],8.82 ± 0.19
19,CTATATAATATGAGCACACATAAGATTTGGTGTTAT [CACACA_site744],8.93 ± 0.34
20,ATATTTTTATTTAAACGTACATACACGTTGAAAAGA [XGTACX_site4567],8.43 ± 0.4
21,TATATATATATATATATACACACTATATAATTCAAA [CACACA_site1023],9.67 ± 0.042
22,TTGGCATACAGACACACACACACACGCCCACATATA [CACACA_site6425],10.1 ± 0.38
23,GTATAATTTTCGTATTCACACAAGAATATACTACAT [CACACA_site4877],8.91 ± 0.45

row,Sequence,gcPBM binding intensity (ln)
1,TACAGACTAAAATACACACACACACGCACATATATA [CACACA_site7875],10.2 ± 0.18
2,AAAAAATTCATATATACACACACGCACATATATATA [CACACA_site4226],9.53 ± 0.13
3,AAAAAAAACAGACACACACACACATATACATACATA [CACACA_site2665],10.3 ± 0.17
4,CATACATACAAACACACACACACACCGATATATATA [CACACA_site8952],10.29 ± 0.092
5,AAGGTAAACGGACACACACACATACAAAAAAAAAAA [CACACA_site5961],9.77 ± 0.67
6,TACTCAAAAATTAATTAGCATAATATATATAAAAAT [GTGCAC_negctrl_site613],8.49 ± 0.45
7,TACAAAATGGGGAACACACACATATATATATATATA [CACACA_site3844],10.2 ± 0.05
8,ATATAAATAAATACAACACACATGTCATATCTAAAT [CACACA_site7533],9.12 ± 0.39
9,TTTTTCAGAAAAGAAACACACATATATATATTTATA [CACACA_site2372],8.56 ± 0.43
10,TATAACAATTTTTATGCATGCGACTATAATATTTTT [TGCATGCA_site508],8.92 ± 0.42
11,TATATATATATTATATGTACGTATGTATGTATATAT [XGTACX_site6451],8.88 ± 0.3
12,TTATGAATACTTCAAGTGCATTTATTTTATATGACA,8.63 ± 0.48
13,CATATATAAAAAAACACACACATATATATATATATA [CACACA_site1195],9.82 ± 0.042
14,GAATATTAAACAAACACACACACATATATATATATA [CACACA_site3382],10.1 ± 0.2
15,ATGAGTGCACAAATATATATATATATATATATATAT [CACACA_negctrl_site404],10.2 ± 0.26
16,TACACATACACATACACACGCATAGAAACATACGAA [CACACA_site2137],9.48 ± 0.33
17,ATATATTATATTTAAGTGCATTAATTAAAATGCTTA [GTGCAC_site9403],8.34 ± 0.36
18,TATTTTTATATATAATCACACATTGGAATGTTCTAA [CACACA_site5540],8.67 ± 0.44
19,CTAATGATCATATATACACACACACTAATAAAAAAA [CACACA_site9329],9.64 ± 0.14
20,ATATAAAGAAAAGGAACACACAAATATATATATATA [CACACA_site463],9.56 ± 0.25
21,AAAGAAAAAAAAAACACACACACACGCATTCAATAT [CACACA_site6169],10.1 ± 0.13
22,TTAATCATAAAAGTCACACATAATAAGAAAAAGCTT [CACACA_site4616],8.78 ± 0.37
